According to PubChem BioAssay AID652068 (The Scripps Research Institute Molecular Screening Center, 2013):
The campaign covered roughly 4,300 compounds. About 4,000 (93%) were called active. So high a share suggests a set chosen from earlier hits. Not all results are given here. A number with no mark means an inactive call.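 Rule for the calls: active = inhibition above its plate's cutoff, the mean test-well inhibition plus 3 SD (cut at about 4.8% in these data); inactive = the rest.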

test: displacement of TO-PRO-1 from CAG DNA duplex, counter-screen for rCAG RNA repeat binder project, biochemical, fluorescence, TO-PRO-1 dye, d(CAG) DNA oligo (AID 652068); conditions: d(CAG) DNA oligo TO-PRO-1 dye displacement, at 3 µM, stronger effect = higher value;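 note: 0% = DNA dye mix with DMSO and 100% = 100 µM mitoxantrone; hits displace the dye from DNA and so lower well fluorescence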

Row | SMILES | inhibition
1 | Cc1ccc(-n2c(SCC(=O)Nc3ccc(S(=O)(=O)Nc4nccs4)cc3)nnc2-c2ccncc2)cc1 | 35.9% (active)
2 | Cc1cc(/C=N/Nc2ccc([N+](=O)[O-])cn2)c(C)n1-c1cccc(C(=O)O)c1 | 10.4% (active)
3 | Cc1nnc(NC(=O)Nc2ccc(Cl)c(Cl)c2)s1 | 21.5% (active)
4 | COc1cccc(/C=N/Nc2ccc(S(=O)(=O)Nc3ccccc3C(=O)O)cc2[N+](=O)[O-])c1O | 79.1% (active)
5 | O=C(O)c1ccc2c(c1)C(=O)N(c1ccc(/C=C/C(=O)c3ccccc3)cc1)C2=O | 23.6% (active)
6 | O=C(Nc1ccccc1)Nc1nc2ccccc2s1 | 14.7% (active)
7 | CCc1ccc(N2CC(C(=O)Nc3ccc(S(=O)(=O)Nc4nccs4)cc3)CC2=O)cc1 (centres undefined) | 16.7% (active)
8 | O=C(O)c1[nH]c2ccccc2c1C(c1cccc(O)c1)c1c(C(=O)O)[nH]c2ccccc12 | 12.6% (active)
9 | CCc1ccc(OC(C)C(=O)Nc2ccc(S(=O)(=O)Nc3cc(C)on3)cc2)cc1 (centres undefined) | 5.12% (active)
10 | CC1(C(=O)NS(=O)(=O)c2ccc(C#N)cc2)CCN1C(=O)c1ccc(C2CCCCC2)cc1 (centres undefined) | 14.9% (active)
11 | O=C(Nc1cccc(F)c1)c1cc(-c2ccco2)nc2ccccc12 | 3.28%
12 | O=C(O)c1ccc(NC(=O)c2cn(-c3ccccc3)nc2-c2ccc(Cl)cc2)cc1 | 23.2% (active)
13 | CC1(C(=O)NS(=O)(=O)Cc2cccc(Cl)c2)CCN1C(=O)Cc1ccc(Cl)cc1Cl (centres undefined) | 36.2% (active)
14 | C=CCNc1nc(N)c(C(=C(C#N)C#N)c2ccccc2)s1 | 9.76% (active)
15 | COC(=O)c1c(NC(=O)C2CC(C)=C(C)CC2C(=O)O)sc2c1CCCCC2 (centres undefined) | 20.6% (active)
16 | O=C(COc1ccc([N+](=O)[O-])cc1)Nc1cccc(C(=O)Nc2ccccc2C(=O)O)c1 | 24.8% (active)
17 | O=C(O)c1ccccc1/C=N/Nc1ccc(S(=O)(=O)Nc2ccc(Cl)cc2)cc1[N+](=O)[O-] | 27.1% (active)
18 | COc1ccc(OCC(=O)Nc2nnc(-c3ccco3)s2)cc1 | 8.39% (active)
19 | O=C(O)c1cccc(NC(=O)c2cc(-c3cccc(Cl)c3)nc3ccccc23)c1 | 14.3% (active)
20 | COc1ccc(Cc2nnc(SCC(=O)Nc3ccc(C)c(Cl)c3)[nH]c2=O)cc1 | 24.4% (active)
21 | Cc1ccc(-c2nn(-c3ccccc3)cc2/C=C2\SC(=S)N(CCCCCC(=O)O)C2=O)o1 | 28.4% (active)
22 | Cc1ccc(S(=O)(=O)N2[C@@H](c3ccccc3F)C(C(=O)O)=CC[C@H]2c2ccc(Cl)cc2)cc1 | 29.3% (active)
23 | Cc1cc2nc(-c3ccco3)c(Cc3cccc(F)c3)n2c(C)c1Br | 11.8% (active)
24 | Cc1cccc(C)c1NC(=O)C(c1ccc(C(F)(F)F)cc1)n1c(=O)c(-c2ccco2)nc2ccccc21 (centres undefined) | 7.75% (active)
25 | COc1cc(/C=C2/C(=O)NN(c3cccc(Cl)c3)C2=O)cc(Br)c1O | 9.22% (active)

Row | SMILES | inhibition
26 | Cc1ccc2nc(N3C(=O)C(O)=C(C(=O)c4ccco4)C3c3cccc(O)c3)sc2c1 (centres undefined) | 37.6% (active)
27 | O=C1c2cccc3cccc(c23)C(=O)N1CCCCCc1n[nH]c(=S)o1 | 6.52% (active)
28 | O=C(Nc1ccccc1)Nc1nnc(COc2ccccc2F)s1 | 24.9% (active)
29 | O=C(O)CCn1cc(/C=C/C(=O)c2ccc(Cl)cc2)c(-c2cccc(Br)c2)n1 | 53.6% (active)
30 | Cc1ccc(-n2c(SCC(=O)Nc3ccc(S(=O)(=O)Nc4nccs4)cc3)nnc2-c2cccnc2)cc1 | 24.7% (active)
31 | O=C(O)CC/C(=C\c1cc2c(cc1Br)OCO2)c1nc2ccccc2s1 | 13.3% (active)
32 | O=C(NC(=S)Nc1ccccc1C(=O)O)c1ccc(-c2ccc(Br)cc2)o1 | 40.4% (active)
33 | CCOC(=O)c1csc(NC(=O)Nc2cccc(OC)c2)n1 | 16.7% (active)
34 | O=C(Nc1ccc(S(=O)(=O)Nc2nccs2)cc1)c1cccc(S(=O)(=O)N2CCOCC2)c1 | 5.67% (active)
35 | CC(=O)Nc1ccc(S(=O)(=O)N(CCc2ccccc2)CC(=O)N/N=C/c2ccc(C(=O)O)cc2)cc1 | 5.27% (active)
36 | Cc1ccc(NC(=S)NNC(=O)CSc2nnc(SCc3ccccc3Cl)s2)cc1 | 18.8% (active)
37 | CC1(C(=O)NS(=O)(=O)c2ccc3ccccc3c2)CCN1C(=O)C1(c2ccc(Cl)cc2)CCC1 (centres undefined) | 31.7% (active)
38 | C=CCSc1nsc(NC(=O)Nc2cccc(C(C)=O)c2)n1 | 16.3% (active)
39 | COc1ccc(COC(=O)NC(C(=O)O)c2ccccc2)cc1 (centres undefined) | 1.1%
40 | COc1ccc2[nH]c3c(C)c4cc[n+](C)cc4c(C)c3c2c1 | 61.2% (active)
41 | CC1(C(=O)NS(=O)(=O)c2ccccc2)CCN1C(=O)Cc1ccc(-c2ccccc2)cc1 (centres undefined) | 7.2% (active)
42 | O=C1/C(=C/c2ccc(F)cc2)SC(=S)N1NS(=O)(=O)c1ccccc1 | 11.9% (active)
43 | O=C(N[C@@H](Cc1c[nH]c2ccccc12)C(=O)O)OCC1c2ccccc2-c2ccccc21 | 23.8% (active)
44 | COc1ccc(C(=O)Nc2cccc(/C=C(/CCC(=O)O)c3nc4ccccc4s3)c2)cc1 | 33.5% (active)
45 | NS(=O)(=O)c1ccc(N=Nc2c(O)[nH]c3ccc(Br)cc23)cc1 | 9.96% (active)
46 | Cc1ccc(Sc2cc(C(=O)c3ccccc3C(=O)O)ccc2[N+](=O)[O-])cc1 | 29.8% (active)
47 | CCn1cc(C(=O)NCC2COc3ccccc3O2)c2cc(OC)c(OC)cc2c1=O (centres undefined) | 0.88%
48 | Cc1ccc(NC(=O)CSc2nc(CSc3ccc(C)cc3)cc(=O)[nH]2)cc1 | 16.7% (active)
49 | Cc1ccc(S(=O)(=O)NCCC(c2ccccc2)c2ccccc2)cc1C(=O)O | 5.44% (active)
